KB-V1 MDR tox = KB-V1 MDR subline cytotoxicity; KB-V1 MDR cells viability, CellTiter-Glo, 72 h; Potency, µM (titrated, usually from 46.1 µM), most hits filed as cytotoxic; 400,000 compounds, 3.4% hits; AID 1347076; further: on the % scale 0 is the no-effect control and ±100 the full control effect; nearly all actives have a fitted effect of over 60% in size
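Cytotoxicity toward P-gp-expressing KB-V1 cells was determined as loss of CellTiter-Glo luminescence after 72 h at 37 degrees C. Compounds were tested in quantitative HTS format across a concentration range, with curves fitted to normalized data.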
HT1080-NT tox = kills 2HG-producing HT-1080-NT fibrosarcoma cells; HT-1080-NT fibrosarcoma viability, CellTiter-Glo ATP luminescence, 48 h; Potency, µM (titrated, usually from 46.1 µM), for inactives: top-dose activity, negative = less viability, usual class: cytotoxic; AID 686970; 360,000 compounds, 1.6% hits;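 further: NT is the 2HG producing partner of a matched IDH1 knockdown line; 0% = DMSO-treated cells and -100% = media-only wells without cells; nearly all actives have a fitted effect of over 55% in size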
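HT-1080-NT; 750 cells/well; 5% FBS RPMI; 48 h compound, 37 degrees C; CellTiter-Glo luminescence; curve fitting and curve-class assignment.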
KB-3-1 tox = kills parental KB-3-1 adenocarcinoma cells; AID 1347075; 400,000 compounds, 1.4% hits; Potency, µM (highest dose often 46.1 µM), actives largely listed as cytotoxic; KB-3-1 viability, CellTiter-Glo ATP luminescence, 72 h; further: on the % scale 0 is the no-effect control and ±100 the full control effect; nearly all actives have a fitted effect of over 60% in size
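Luminescent ATP read-out (CellTiter-Glo) measures survival of drug-naive KB-3-1 cells after 72 h compound exposure at 37 °C. Titration series was screened from lowest to highest concentration, with DMSO vehicle plates as background controls.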
MCF10A rereplic = DNA re-replication induction in MCF 10a cells | MCF 10A DNA re-replication, Hoechst nuclear intensity, 48 h | Potency, µM (titrated, usually from 46.1 µM), without a hit: at the top dose activity, positive = re-replication, actives largely listed as activators | 350,000 compounds, 2.9% hits; further: % of control where 0% means no effect; nearly all actives have a fitted effect of over 50% in size
SW480 rerep = inducers of DNA re-replication in SW480 colon cancer cells; SW480 DNA re-replication, Hoechst DNA content imaging, 48 h; Potency, µM (doses to about 46.1 µM), for inactives: at the highest dose re-replication activation, most hits filed as activators; 340,000 compounds, 1.8% hits; AID 624297; further: % of control where 0% means no effect; nearly all actives have a fitted effect of over 55% in size
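DNA re-replication was detected as more nuclei of elevated Hoechst intensity after 48 hr exposure to compound (23 nL pinned per well of 250 cells).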
HT1080 IDH1KD tx = HT-1080 IDH1 knockdown cell toxicity (counter line) | HT-1080 IDH1 knockdown viability, ATP luminescence, 48 h | Potency, µM (top dose mostly 46.1 µM), inactives show at the top dose activity, negative = toxicity, usual class: cytotoxic | 360,000 compounds, 2% hits | AID 686971;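 further: 0% = DMSO wells and -100% = cell-free medium wells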
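% activity derives from luminescence (CellTiter-Glo), normalised to DMSO and no-cell wells. HT-1080-IDH1KD cells, 750/well, had 48 h compound exposure at 37 °C.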
Starred values were filed as active, the others as inactive; i = inactive; ? = inconclusive; / = not tested or not shown; ! = not confirmed by another sample; [ ] = remark or other dose. An excerpt weighted towards active compounds, which were near 8% of everything screened. The call rests on the fitted dose curve; in most records, active means well fitted curve in the direction sought with a large enough effect; inconclusive means small, poorly fitted or top-dose-only effect, or another doubt; inactive means no such curve, though single readings can be large; an effect the other way counts as inactive or inconclusive. Potency means the concentration at half of the fitted maximal effect.

SMILES	KB-V1 MDR tox	HT1080-NT tox	KB-3-1 tox	MCF10A rereplic	SW480 rerep	HT1080 IDH1KD tx
Cc1ccc2[nH]c(C(F)(F)F)cc(=O)c2c1	?	-25%	i	-13%	?	?
COc1cc(NC(=O)c2csc(N)n2)cc(C(=O)Nc2cccc(C(F)(F)F)c2)c1	7.3µM*!	16µM*	5.8µM*	?	?	21µM*
Nc1cccc2c1C(=O)N(CCOc1ccc(F)cc1)C2=O	i	4%	?	16µM*	18µM*	-20%
O=Cc1ccccc1Oc1ccccc1	?	0%	i	-8%	1%	0%
CSc1ccc(S(=O)(=O)NC2CCCCCC2)cc1	?	0%	i	9.2µM*	-4%	6%
COc1ccc(CCN2C(=O)NC(NS(=O)(=O)c3ccc(N)cc3)(C(F)(F)F)C2=O)cc1OC (stereo not drawn)	i	16%	i	14%	-1%	3%
CC(C)(C)c1nnc(NC(=O)c2cccnc2)s1	i	-5%	i	?	?	-9%
Cc1ccc(S(=O)(=O)Nc2ccc(NC(=O)Nc3ccc(F)cc3F)cc2)cc1	23µM*	0%	?	?	-70%	-12%
COc1ccc(/C=C/C(=O)Nc2nc3n(n2)C(c2ccccc2)C=C(c2ccccc2)N3)cc1 (stereo not drawn)	i	/	i	/	/	/
N=C1C(c2nc(-c3ccc(Cl)cc3)cs2)=C(O)CN1CCCN1CCOCC1	i	23µM*	i	-2%	?	?
Cn1cc(C(=O)NCc2cccs2)c(=O)c2cc(S(=O)(=O)N3CCCC3)ccc21	21µM*	-8%	i	-39%	-104%	-8%
Cc1ccc(Cl)cc1N1CCN(C(=O)CCS(=O)(=O)c2cc(Br)cc3c2N(C(=O)C2CC2)CC3)CC1	i	/	i	/	/	/
COC(=O)c1cnc(Oc2ccc(NC(=O)NC(=O)c3c(OC)cccc3OC)cc2)cc1C(F)(F)F	2.3µM*	?	?	0.82µM*	2.6µM*	1.3µM*
CCOc1ccccc1CNC(=O)c1cc(-c2ccc(C)c(C)c2)nc2ccccc12	i	/	i	/	/	/
COc1ccc2c(c1)C1=NN(/C(C)=C/C(C)=O)C(c3ccc(F)cc3)C1CC2 (stereo not drawn)	21µM*	5%	i	?	0%	13%
COc1cccc(/C=C2\SC(=O)NC2=O)c1OCc1ccc(C(=O)O)cc1	i	13%	i	21%	-7%	11%
C=C[C@H](Cc1ccccc1)N(Cc1ccccc1)S(=O)(=O)N(Cc1ccccc1)[C@H](C=C)Cc1ccccc1	i	14%	i	4%	-5%[9.22 µM]	17%
CCc1nnc2c(Nc3cc(OC)c(Cl)cc3OC)nc3ccccc3n12	i	/	i	/	/	/
O=[N+]([O-])c1ccc(NS(=O)(=O)c2ccc(Cl)c(Cl)c2)cc1	?	16µM*	?	/	/	18µM*
CCn1c(N2CCN(C(=S)NCC(C)C)CC2)nc2ccccc21	10µM*	0%	i	18µM*	17%	0%
Cc1cnc(C(=O)Nc2ccc(N3CCCCC3)cc2)cn1	i	22%	i	2%	-5%	10%
CNCCC=C1c2ccccc2CCc2ccccc21	21µM*	23µM*	i	?	-77%	?
Cc1ccc(OCc2nc(C#N)c(NCCc3ccccc3)o2)cc1	i	/	i	/	/	/
CN(C)N1C(N)=C(C#N)C(c2cccc([N+](=O)[O-])c2)C2=C1CC(C)(C)CC2=O (stereo not drawn)	i	8%	i	-2%	-10%	-2%
COc1ccc(-n2ccnc(NCc3ccc(Cl)cc3)c2=O)cc1	i	/	i	/	/	/
SMILES	KB-V1 MDR tox	HT1080-NT tox	KB-3-1 tox	MCF10A rereplic	SW480 rerep	HT1080 IDH1KD tx
Cc1ccc(NCC(=O)Nc2cccc(S(=O)(=O)N(C)C)c2)cc1S(=O)(=O)N1CCCCCC1	?	-19%	?	12%	1%	?
CC1(C)Oc2ccc(C(=O)N3CCCC3)cc2N(CC(=O)NCc2ccccc2)C1=O	i	-2%	i	-8%	-2%	4%
CC1(C(=O)NS(=O)(=O)c2ccc(Cl)cc2)CCN1C(=O)c1cccc(F)c1 (stereo not drawn)	i	18%	i	/	/	7%
Nc1c(C(=O)CSc2nnnn2-c2ccc(O)cc2)c(=O)[nH]c(=O)n1C1CC1	i	?	i	-1%	0%	-28%
COc1cccc(C(=O)NCCS(=O)(=O)NCc2ccc3c(c2)OCO3)c1	18µM*	-12%	i	7%	-6%	-5%
COc1cc(OC)c(C(=O)Nc2cc(Cl)ccc2-n2cncn2)cc1OC	i	2%	i	-16%	5.2µM*	3%
CC(=O)C1=C(C)NC(SCC(=O)c2ccc(F)cc2)=C(C#N)C1CC(C)C (stereo not drawn)	?	0%	i	18µM*	?	7%
O=C(Nc1nnc(CSCc2ccc(F)cc2)s1)c1cccc([N+](=O)[O-])c1	4.6µM*	2%	?	?	?	0%
Oc1[nH]c(N=C2N=c3ccccc3=N2)c2ccccc12	?	?	?	?	16µM*	?
COc1ccc(C#Cc2c(-c3ccccc3)n(-c3ccccc3)c3ccc(CO)cc23)cc1	?	?	i	21µM*	?	?
COc1ccc(C2Nc3ccccc3C(=O)N2Cc2ccccc2)cc1COc1ccc(NC(C)=O)cc1 (stereo not drawn)	i	/	i	/	/	/
CCn1c(SCC(=O)Nc2cc(C)on2)nc2sc3c(c2c1=O)CCCC3	i	10µM*	i	?	?	?
CC1=Nc2cc(C(=O)NCCN3CCOCC3)ccc2Sc2c(C)ccc(C)c21	18µM*	?	15µM*	?	-10%	?
CC1(C)CC(=O)C(=Cc2cn(-c3ccccc3)nc2-c2ccccc2)C(=O)C1	?	2%	i	47%	-4%	15%
CN(C)c1ccc(/C=N/N(CCC(=O)NC(C)(C)C)C2=NS(=O)(=O)c3ccccc32)cc1	i	15%	i	18µM*	18µM*	17%
CC1Oc2ccccc2N(CC(=O)N2CCc3ccccc32)C1=O (stereo not drawn)	15µM*	-3%	i	8%	-6%	-3%
Cn1c(N2CCOCC2)nc2c1c(=O)n(Cc1ccc(Cl)cc1)c(=O)n2C	23µM*	4%	i	13%	0%	3%
COc1ccccc1NC(=O)N1CCN(c2ccc3nnc(-c4ccc(F)cc4)n3n2)CC1	?	26µM*	i	15%	-1%	?

Source: PubChem (National Center for Advancing Translational Sciences (NCATS))
